Screening results as filed in PubChem.
Pf apPOL block: Pf-apPOL DNA polymerase inhibition. Recombinant Pf-apPOL, molecular beacon fluorescence, 1.5 h. inhibition, % at 10 µM. actives 0.25% (n = 210,000)
mHTT-CaM PPI inh: disrupts binding of mutant huntingtin to calmodulin; P42858; actives 3.6% (n = 190,000); AID 1671202; AlphaScreen His-mHTT/GST-CaM binding, luminescence; inhibition, % at 15 µM;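 note: 0% = both proteins with DMSO and 100% = one protein alone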
The depositor's hits bear a star; nt = no result given; ! = a repeat was not active. This excerpt belongs to a sample that is enriched for hits. Cut-off read from the data, not from the text of the source: active = inhibition above about 50%; inactive = the rest.

SMILES	Pf apPOL block	mHTT-CaM PPI inh
Brc1ccc2c(c1)NC(c1ccccc1)=NC(c1ccncc1)=N2	-5	71*
Cc1ccc(NC(NC(=O)c2cccs2)C(=O)c2ccccc2)cc1C (stereo not drawn)	-1	-3
Oc1ccc(Cl)c2c1NC(c1ccc(Cl)cc1)C1CC=CC21 (stereo not drawn)	-3	100*
CC1(C)CC(N2COc3ccc4c5c(oc4c3C2)C(=O)c2ccccc2C5=O)CC(C)(C)N1	37	96*!
CN(C)c1cccc(OCc2noc(-c3cccc(Cl)c3)n2)c1	-21	62*
Cc1ccc2ncn(C3CCN(C(=O)Nc4ccc(C)c(C)c4)CC3)c(=O)c2c1	-2	16
O=C(OCC12CC3CC(CC(C3)C1)C2)c1ccccc1	-1	-35
NC(=O)c1ccc(NC(=O)C2CC(=O)N(CCc3c[nH]c4ccc(Cl)cc34)C2)cc1 (stereo not drawn)	1	100*
Cc1ccc(C(=O)CC(=O)c2ccccc2C)c(O)c1	4	37
COc1ccc(CCNC(=O)CC23CC4CC(C2)CC(c2ccccc2)(C4)C3)cc1OC	-4	20
Cc1ccc(C2=NN(C(=O)CN3CCOCC3)C(c3ccccc3)C2)cc1C (stereo not drawn)	-2	52*
COc1ccc(NC(=O)N2CCN(c3ccc(-n4nc(C)cc4C)nn3)CC2)cc1	-9	9
Cc1ccc2cc3cc(C(=O)NC4CCCC(C)C4C)oc3nc2c1 (stereo not drawn)	-6	-9
Cc1cccc(-c2nccc(C3CCCN(C(=O)C(C)(C)C)C3)n2)c1 (stereo not drawn)	-2	5
OC(C#Cc1ccccc1)C#CC(O)(c1ccccc1)c1ccccc1 (stereo not drawn)	4	98*
O=C1/C(=C/c2cccc(O)c2)Sc2ccccc21	-6	13
CC(C)c1c(C2CCN(C(=O)c3c(F)cccc3Cl)CC2)noc1N	0	-1
CCCCC1CC(CSc2ncn[nH]2)OC1=O (stereo not drawn)	0	-4
O=C(O)CNC(=O)/C(=C\c1ccc2c(c1)OCO2)NC(=O)c1cccc(Br)c1	9	0
Cc1ccccc1C(=O)N1CCCC(c2ccnc(Nc3cccc(F)c3)n2)C1 (stereo not drawn)	-2	99*
O=C(O)c1cc(-c2ccccc2)n(-c2ccccc2Cl)n1	-4	1
N#CC1=C(SCC(N)=O)NC(=O)CC1c1ccc(Br)cc1 (stereo not drawn)	-1	2
O=C1/C(=C/c2ccccc2)CC/C1=C\c1ccccc1	-2	21
CC(NC(=O)Nc1cccc(Cl)c1)c1ccccc1 (stereo not drawn)	-5	-3
CCC[C@H]1[C@@H](NC(=O)c2ccc(Cl)c(C(F)(F)F)c2)CC[C@@]23CCCN2C(=O)CCC[C@@H]13	3	96*
SMILES	Pf apPOL block	mHTT-CaM PPI inh
CCOc1cc2c(c([N+](=O)[O-])c1)NC(c1ccc([N+](=O)[O-])cc1)C1CC=CC21 (stereo not drawn)	1	50*
Cc1oc(C(=O)Nc2ccc(C(=O)O)cc2)cc1COc1ccccc1	-1	11
COc1ccc(C2C(C#N)=C(N)Oc3n[nH]c(-c4ccccn4)c32)c(OC)c1OC (stereo not drawn)	-3	34
COc1ccc(Nc2ncc3c(n2)CCN(Cc2ccccc2OC)C3)cc1	-11	45
CCN(CC)C(=O)CC[C@H]1CC[C@]2(CCCN(Cc3ccc(Br)cc3)C2)O1	0	9
COc1ccc(C(=O)C[n+]2cccc(C(N)=O)c2)cc1	1	-3
CC(=O)N1CCCC(c2ccnc(Nc3cccc(F)c3)n2)C1 (stereo not drawn)	-2	32
OC(CNCCOc1ccccc1)Cn1c2ccccc2c2ccccc21 (stereo not drawn)	nt	85*
COc1cc2c(cc1OC)CN(Cc1ccc(OCc3ccccc3)c(OC)c1)CC2	0	100*
CCOc1ccc(C2=C(CN3CCOCC3)C(c3ccccc3)c3ccccc3O2)cc1 (stereo not drawn)	-1	15
CCc1ccc(CN2CCc3nc(N4CCN(CC)CC4)ncc3C2)cc1	0	34
Cc1cccc2sc(NC(=O)CN(C)S(=O)(=O)c3ccc(Br)s3)nc12	1	92*
CC(=O)Nc1ccc(S[C@@H](CCN2CC[C@H](C(C)(C)C)CCC2=O)c2ccccc2)cc1	-1	61*
Cc1ccc(NC(=O)COc2ccc3ccccc3c2)cc1N1CCCCC1=O	-16	20
Oc1c(C=Nc2ccc(F)cc2)[nH]c2ccc(Br)c(Cl)c12	10	5
COc1ccc(CNC(=O)[C@@H]2CC=C[C@@H]3CCN(Cc4ccc(OC)c(OC)c4)C(=O)[C@@H]32)cc1	-5	6
O=S(=O)(Cc1ccc(C(F)(F)F)cc1)c1c[nH]c2ccccc12	0	14
Cc1ccnc(NC(=O)CSc2nc(C)cc(C)n2)c1	-1	-2
CN1C(=O)C2CCCCN2c2ccc(C(=O)N3CCc4ccccc4C3)cc21 (stereo not drawn)	-2	40
CNC(=S)Nc1ccc(Oc2ccccc2)cc1	-32	nt
Cc1ccc(C)c(N2CCN(C(=O)Cc3ccccc3)C(C)C2=O)c1 (stereo not drawn)	-2	-1
COc1ccc(-c2nc3cccnc3n2C2CCN(C(=O)c3cccc(F)c3)C2)cc1 (stereo not drawn)	3	28
O=S(=O)(c1ccc(-c2csc(=Nc3ccc(Cl)cc3)n2CCCO)cc1)N1CCCC1	-12	55*
COc1ccc(C2=N/C(=C\C=C\c3ccccc3)C(=O)O2)cc1Br	-4	21
CCn1c(-c2ccc(OC)c(F)c2)csc1=Nc1ccccc1	-3	72*
SMILES	Pf apPOL block	mHTT-CaM PPI inh
CC(C)CN1CCn2cc(C(=O)N3CCN(c4ccc(Cl)cc4)CC3)nc2C1	-9	92*
O=C(Nc1cccc([N+](=O)[O-])c1)c1cn(-c2ccccc2)nc1-c1cccnc1	-17	4
CCOc1cccc(=NCc2ccccc2)c2c(C)[nH]c(C)c12	0	76*
CC1=NN(c2cccc(Cl)c2)C(=O)/C1=C/c1ccc(Br)c([N+](=O)[O-])c1	-3	81*
COCCC(=O)N1CCCC2(C1)Nc1ccccc1NC2=NC1CCCC1 (stereo not drawn)	-4	7
CC(C)C(=O)Nc1cccc(I)c1	8	-1
Cc1ccnc(N2CCCC(C(=O)N3CCN(c4ncccn4)CC3)C2)n1 (stereo not drawn)	-6	-3
Cc1ccc(C(=O)COc2ccc([N+](=O)[O-])cc2)cc1	-1	-2
CCOc1cc(-c2nnc(NC(=O)c3ccco3)o2)cc(OCC)c1OCC	-4	4
COc1ccc(C2CC(c3ccccc3Cl)Nc3nc(N)nn32)cc1OC (stereo not drawn)	-6	26
CCNC(=O)C(C1CCCC1)N1CCN(C(=O)c2cccc(C(F)(F)F)c2)CC1 (stereo not drawn)	1	7
O=C1NCCCn2cc(S(=O)(=O)N3CCCC3)cc21	2	0
Clc1ccc(C2Oc3ccccc3C3=C2C(c2cccs2)n2ncnc2N3)cc1 (stereo not drawn)	-8	56*
Fc1ccc(-c2nnc3n2N=C(c2ccc4c(c2)OCO4)CS3)cc1	nt	-2
COc1ccc(C(Nc2cc(C)ccn2)c2ccc3cccnc3c2O)cc1OC (stereo not drawn)	3	100*
COc1cc2c(cc1OC)CN(Cc1ccccc1Cl)CC2	-4	-8
O=C(NCc1ccccc1)c1ccc2c(c1)NC(=O)C1CCCN21 (stereo not drawn)	-5	15
CC1=C/C(=C/c2ccc(-c3ccc([N+](=O)[O-])cc3)o2)C(=O)O1	3	19
COc1ccc(-c2ccccc2)cc1NCc1ccc(OC)c(OC)c1	-6	73*
CN(CC(=O)Nc1cccc(Cl)c1)S(=O)(=O)c1ccc2[nH]c3c(c2c1)CCCC3	-1	55*
